# High-throughput results (PubChem)
# Rows were chosen to be rich in hits. Some 5.2% of all compounds tested hit in one or more screens of this group.
# Tau fibril FP: qHTS for Inhibitors of Tau Fibril Formation, Fluorescence Polarization; K18 P301L tau heparin fibrillization, Alexa594 FP, 6 h; Potency, µM (titrated, usually from 57.7 µM), usual class: inhibitors; 0.39% of 280,000 active; Microtubule-associated protein tau (Homo sapiens), P10636; AID 1468, 2008; also: nearly all actives have a fitted effect of over 55% in size
# Target sequence (P10636 561-689 P618L limits assumed): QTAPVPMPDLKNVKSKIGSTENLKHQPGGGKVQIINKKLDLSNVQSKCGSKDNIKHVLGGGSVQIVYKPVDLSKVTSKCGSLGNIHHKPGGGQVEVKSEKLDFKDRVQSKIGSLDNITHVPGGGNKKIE
#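 Read-out: fluorescence polarization of Alexa 594-labeled tau (0.24 uM), 555 nm excitation, 632 nm emission. Mixtures held 15 uM unlabeled K18 P301L, compound and 20 uM heparin, pH 7 acetate buffer, incubated 6 hr at 37 C.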
# FBPA coupling cs: qHTS Assay for Inhibitors of Fructose-1,6-bisphosphate Aldolase from Giardia Lamblia: Coupling assay counterscreen | coupling enzyme system counterscreen, AmpLite Red fluorescence | activity change, negative = inhibition, % at 58.2 µM, hits read low | 0.67% of 290,000 active | AID 2472, 2010; in the data active = activity change below about -30%
#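 Counterscreen lacking aldolase: glyceraldehyde-3-phosphate coupling-enzyme reagent preincubated 10 min at RT with compound (at 57.5 uM final), then substrate/coupling system with AmpLite Red added; fluorescence read at 525/598 nm after 20 min RT.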
# Tau ThT inhib: qHTS for Inhibitors of Tau Fibril Formation, Thioflavin T Binding | 2.1% of 270,000 active | recombinant tau K18 P301L, heparin-induced fibrillization, ThT fluorescence | Potency, µM (doses to about 57.4 µM), actives largely listed as inhibitors | Microtubule-associated protein tau (Homo sapiens), P10636; also: nearly all actives have a fitted effect of over 55% in size
#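 Heparin-induced fibrillization of the P301L-mutant K18 repeat-domain fragment of human tau was followed by ThT binding in quantitative high-throughput format.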
# Sfp PPTase inh: qHTS Assay for Inhibitors of Bacillus subtilis Sfp phosphopantetheinyl transferase (PPTase). Potency, µM, actives largely listed as inhibitors. 3.5% of 310,000 active. Biochemical Sfp PPTase activity, qHTS. AID 1490, 2009. 4'-phosphopantetheinyl transferase ffp (Bacillus subtilis), Q9F4F7;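 also: the enzyme is Sfp with the accession as filed and its product quenches rhodamine fluorescence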
#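 After 15 min at room temperature with compound, 15 nM Sfp received 5 uM rhodamine-CoA plus 12.5 uM BHQ-2-ybbR (50 mM Hepes pH 7.6, 10 mM MgCl2). Rate came from the fluorescence difference over 30 min, ex 525/em 598 nm.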
# Tau fluor counter: Counterscreen qHTS for Inhibitors of Tau Fibril Formation, Fluorescence Polarization. tau K18 P301L (four-repeat tau fragment) Alexa594 fluorescence, heparin fibrillization. Potency, µM (doses to about 57.7 µM). 0.93% of 280,000 active; also: nearly all actives have a fitted effect of over 55% in size
#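 Human K18 P301L tau (15 uM unlabeled plus 0.24 uM Alexa 594-labeled, final) in 100 mM sodium acetate pH 7 was mixed with compound and 20 uM heparin and incubated 6 hr at 37 C.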
# Hits are given with their value; – = inactive; ? = inconclusive; · = no result given; [ ] = another dose, or the depositor's remark. Unless noted, calls follow the shape of the dose curve; as a rule, active = well fitted curve in the direction sought with a large enough effect; inconclusive = small, poorly fitted or top-dose-only effect, or another doubt; inactive = no such curve, though single readings can be large; an effect the other way counts as inactive or inconclusive.
SMILES,Tau fibril FP,FBPA coupling cs,Tau ThT inhib,Sfp PPTase inh,Tau fluor counter
COc1cc2c(cc1OC)CN(c1ccc3ccccc3n1)CC2,·,–,·,56µM,·
COc1cc(OC)c([N+](=O)[O-])cc1/C=N/NC(=O)c1ccncc1,?,-42,25µM,35µM,?
O=[N+]([O-])c1ccc2nc(C(O)C(O)c3nc4ccc([N+](=O)[O-])cc4[nH]3)[nH]c2c1 (stereo not drawn),·,–,·,–,·
COCCn1c(NC(=S)NC(=O)C23CC4CC(CC(C4)C2)C3)cc(=O)[nH]c1=O,–,–,–,–,–
CC(C)(C)c1ccc(NC(=O)Nc2ccc(OCC(=O)N3CCOCC3)cc2)cc1,–,–,–,–,20µM[quencher]
COCCN(CC(=O)NC1CCCCC1)C(=O)/C=C/C(=O)c1ccc(OC)cc1O,–[2.34 µM],–,–,–,–
COc1ccc(C(NC(=O)/C=C\c2ccco2)c2ccc(OC)c(OC)c2)cc1 (stereo not drawn),–,–,–,20µM,–
CC(=O)N1CCN(c2ccccc2NC(=O)Cc2ccc(Cl)cc2)CC1,–,–,–,–,–
ONCc1ccccc1,·,–,·,13µM,·
CCc1n[nH]c(=S)n1/N=C/c1ccc(N(CC)CC)cc1,–,–,?,–,–
O=[N+]([O-])c1ccc(S(=O)(=O)c2ccccc2)nc1,·,–,·,50µM,·
COc1ccc(C(=O)/C=C/c2ccc(O)cc2)c(O)c1CC=C(C)C,?,–,25µM,–,16µM[quencher]
O=[N+]([O-])c1ccc2nc(/C=C/c3ccc(Cl)cc3)[nH]c2c1,–,–,13µM,–,?
Cc1nc(C)c(/C(O)=C\c2nc3ccc([N+](=O)[O-])cc3oc2=O)o1,–,–,?,56µM,–
CN(C)CCCNS(=O)(=O)c1ccc(N2CCN(Cc3ccc4c(c3)OCO4)CC2)c([N+](=O)[O-])c1,·,–,·,71µM,·
CCCc1[nH]nc2c1C(c1ccc(OC)c(CSC3=NCCS3)c1)C(C#N)=C(N)O2 (stereo not drawn),–,-41,–,79µM,–
COc1ccc(S(=O)(=O)N2CCN(CC(=O)Nc3ccc(Cl)c(C(F)(F)F)c3)CC2)cc1,–,·,–,·,?
O=C(O)c1cc(/C=C/c2ccc(N3CCOCC3)c([N+](=O)[O-])c2)nc2ccccc12,–,–,14µM,–,–
CCOc1cc2c(C#N)c(N3CCOCC3)nc(N)c2c(N)n1,–,-48,–,–,–
Cc1oc2c(c1C(=O)Nc1ccccc1Br)C1=NCCN1C=N2,–,·,–,·,–
Cc1ccc2c(c1)cc(C(=O)NCc1ccc(F)cc1)n2C,–,·,–,·,–
COc1ccc(S(=O)(=O)Nc2ccccc2C(F)(F)F)cc1,–,–,–,–,–
Cc1ccc(C2=Nc3ccccc3N=C(c3ccc(F)cc3)C2)c(O)c1,–,·,–,·,–
CCOc1ccc(N(C(=O)c2ccc(C)cc2)S(=O)(=O)c2ccc3c(c2)n(C)c(=O)n3C)cc1,–,·,?,·,–
CCOC(=O)c1cc(-c2ccccc2)n(-c2cccc(C(=O)Nc3cccc(C)c3)c2)c1C,–,·,–,·,–
SMILES,Tau fibril FP,FBPA coupling cs,Tau ThT inhib,Sfp PPTase inh,Tau fluor counter
CC(=O)c1c(C)[nH]c(C(=O)Nc2nc(-c3ccc(-c4ccccc4)cc3)cs2)c1C,39.8µM,–,–,–,?
CC(=O)OCC1OC(C#Cc2ccc(F)cc2F)C=CC1OC(C)=O (stereo not drawn),?,–,?,–,–[11.6 µM]
N#Cc1c(SCC(=O)Nc2nccs2)nc2c(c1-c1ccco1)CCCC2,–,–,–,20µM,–
N#C/C(=C\c1ccc(-c2cccc(Cl)c2)o1)C(=O)Nc1cccc2cccnc12,–,–,2.5µM,–,–
CC(=O)C1=C(C)NC(SCC(=O)Nc2nccs2)=C(C#N)C1c1ccccc1Cl (stereo not drawn),–,–,–,–,–
Cc1cc(NC(=O)NCc2ccc3c(c2)CCN3C(=O)c2ccccc2)ccc1Br,?,·,–,·,?
COc1ccc(CN2CCc3c(c(=O)n4ncc(C(=O)N5CCN(c6ccccc6F)CC5)c4n3C)C2)cc1,–,·,–,·,–
Cc1ccccc1CN1C(=O)CS/C1=N/N=C/c1ccco1,–,–,·,45µM,–
O=C(Cn1nnc(-c2ccccc2)n1)N/N=C/c1cccc([N+](=O)[O-])c1O,–,–,10µM,–,–
O=C(O)CN(CC(=O)O)c1ccccc1OCCOc1ccccc1N(CC(=O)O)CC(=O)O,·,–,·,–,·
Cc1[nH]n(-c2ccccc2)c(=O)c1/C=N/N1C(=O)c2cccc3cccc(c23)C1=O,–,–,22µM,–,?
O=C(NCCCO)c1ccc2nc(-c3ccco3)c(-c3ccco3)nc2c1,8.9µM,–,5µM,10µM,4.5µM[quencher]
COc1cc(CN(C(=O)COc2ccccc2Cl)c2ccccn2)cc(OC)c1OC,–,·,?,·,–
N#Cc1ccc(CN2CC[C@@]3(CCCN(C(=O)c4cnccn4)C3)C2)cc1,·,–,·,–,·
Cc1ccccc1NC(=O)Cn1c(=O)oc2cc(Br)ccc21,–,·,–,·,–
CCOC(=O)CN1C(=O)S/C(=C/c2cccc([N+](=O)[O-])c2O)C1=O,–,–,13µM,–,–
CC(C)C1C(c2ccccc2)NC(c2ccccc2)CC1(O)c1ccc(F)cc1 (stereo not drawn),–,–,–,56µM,–
CC(C)C(=O)Nc1nnc2n1CCS2,–,·,–,·,–
Cc1noc(C)c1-c1ccc2ncnc(NCc3cccc(C(F)(F)F)c3)c2c1,·,–,·,–,·
O=C1CC(c2ccco2)CC(O)=C1C=Nc1cc(Cl)cc(Cl)c1 (stereo not drawn),?,–,?,40µM,–
O=C1S/C(=C\c2ccc(O)c([N+](=O)[O-])c2)C(=O)N1c1ccccc1Cl,–,–,6.3µM,?,?
O=C(NCc1ccccc1Br)c1ccc(-n2cnc3cccnc32)cc1,–,·,–,·,–
CCc1nc(Nc2ccc(N3CCN(C(C)=O)CC3)cc2)c2oc3ccccc3c2n1,–,–,13µM,?,?
COc1ccccc1CCNC(=O)CSc1ccc(-c2ccco2)nn1,–,–,?,22µM,–
O=C(c1ccccc1)c1ccc(OCC(O)CNCc2ccc(Cl)cc2)cc1 (stereo not drawn),·,–,·,79µM,·
SMILES,Tau fibril FP,FBPA coupling cs,Tau ThT inhib,Sfp PPTase inh,Tau fluor counter
COc1ccc(OC)c(CNC(=O)c2cc(S(=O)(=O)N3CCC(C)CC3)cn2C)c1,–,·,–,·,–
COc1ccc(N=C2S/C(=C\c3ccc(OC(C)C(=O)O)c(OC)c3)C(=O)N2CCc2c[nH]c3ccccc23)cc1 (stereo not drawn),–,–,28µM,?,?
Cc1cccc(OCc2nc(C#N)c(NCc3ccccc3Cl)o2)c1,–,·,–,·,?
COC1=C2C[C@@H](C)C[C@H](OC)[C@H](O)[C@@H](C)/C=C(\C)[C@H](OC(N)=O)[C@@H](OC)/C=C\C=C(/C)C(=O)NC(=CC1=O)C2=O,·,-65,·,–,·
COc1ccc2nc(/N=C\N(C)C)sc2c1,–,–,–,–,–
CCOC(=O)c1ccc(CN(Cc2ccc(F)cc2)S(=O)(=O)c2ccc(F)cc2)cc1,–,·,–,·,–
CCOC(=O)c1[nH]c(C)c(CCC(=O)NCc2ccccc2Cl)c1C,–,·,–,·,–
